The results in this text go back to PubChem BioAssay.

Assay [1] is described as follows: viability loss with induced miR-34 in A549 – imaging, A549 dox-inducible miR-34, nuclei and caspase counts, primary screen (AID 1347080;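 active = compounds whose cell count with miR-34 switched on is under 0.7 times the count with it off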). Conditions: A549 miR-34 inducible, Hoechst nuclei count, 48 h.
Assay [2] in a line: MELAS cybrid and Rieske KO viability enhancers – cell-based, MELAS cybrids, Rieske KO mouse fibroblasts, CellTiter-Glo, primary screen (AID 1508586).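 Note: z relative to plate mean and SD of compound and empty wells.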 To be noted: low glucose.
Setting [3] is: stronger effect = lower value, cell number ratio, induced over uninduced.
[4] abbreviates: measured here: relative caspase fold change +Dox/-Dox.
Where [5] appears, read: measured here: total cells with miR-34 induction, stronger effect = lower value.
[6] abbreviates: measured here: total cells without miR-34 induction.
Setting [7] is: MELAS cybrid survival, CellTiter-Glo 48 h, stronger effect = higher value.
Where [8] appears, read: Rieske KO mouse fibroblast survival, CellTiter-Glo 72 h.

The source made the active and inactive calls.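 Rule for the calls, unless noted: active = mean z-score across replicates of 1.96 or higher in either the MELAS or the Rieske mutant cell line; inactive = the rest.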
Note: test concentration not given here.

Regarding `COc1ccc(CC2c3cc(OC)c(OC)cc3CC[N@+]2(C)CCC(=O)OCCCCCOC(=O)CC[N@@+]2(C)CCc3cc(OC)c(OC)cc3C2Cc2ccc(OC)c(OC)c2)cc1OC` (stereo partly drawn), the fold change in assay [1] (setting [3]) was 0.844 (inactive); in assay [1] (setting [4]), 1.36. The cell count is 7940 in assay [1] (setting [5]) and 9400 in assay [1] (setting [6]). Besides, the z-score was -0.391 (inactive) in assay [2] (setting [7]) and 0.533 in assay [2] (setting [8]).

As for `CC(C)N(CCCNC(=O)Nc1ccc(C(C)(C)C)cc1)CC1OC(n2ccc3c(N)ncnc32)C(O)C1O` (stereo not drawn), the fold change was 0.885 (inactive) in assay [1] (setting [3]) and 0.359 in assay [1] (setting [4]). In addition, the cell count in assay [1] (setting [5]) was determined as 8440; in assay [1] (setting [6]), 9540. For the same compound, the z-score in assay [2] (setting [7]) is -0.287 (inactive); in assay [2] (setting [8]) it was 0.555.

Turning to `CCN1CC(C)n2c(c(O)c3c(=O)n(Cc4ccc(F)c(Cl)c4)nc(C(=O)NC)c32)C1=O` (stereo not drawn), the fold change in assay [1] (setting [3]) was 1.07 (inactive); in assay [1] (setting [4]), 0.451. The cell count in assay [1] (setting [5]) was determined as 7640; in assay [1] (setting [6]), 7150. For the same compound, the z-score in assay [2] (setting [7]) was -0.423 (inactive); in assay [2] (setting [8]), 0.325.

As to `CN1CCC(NC(=O)c2cc(-c3c(O)cc(O)cc3Oc3ccc([N+](=O)[O-])cc3)on2)CC1`, the fold change in assay [1] (setting [3]) is 1.08 (inactive); in assay [1] (setting [4]) it was 0.376. Further, the results for the cell count in assay [1] (setting [5]) and in assay [1] (setting [6]) were 2520 and 2330, respectively. For the same compound, the results for the z-score in assay [2] (setting [7]) and in assay [2] (setting [8]) were 2.88 (active) and -1.28, respectively.

Consider `O=C(C=CC=Cc1ccc2c(c1)OCO2)N1CCCCC1`, for which the fold change was 1 (inactive) in assay [1] (setting [3]) and 0.989 in assay [1] (setting [4]). The cell count in assay [1] (setting [5]) and in assay [1] (setting [6]) was 9240 each time. Also, the results for the z-score in assay [2] (setting [7]) and in assay [2] (setting [8]) were -0.417 (inactive) and 0.823, respectively.

Consider `C=C1C[C@@]2(O)O[C@@]3(CC2C(C)C)C(C)CC[C@@H]13` (stereo partly drawn), for which the fold change was 0.988 (inactive) in assay [1] (setting [3]) and 0.924 in assay [1] (setting [4]). Moreover, the results for the cell count in assay [1] (setting [5]) and in assay [1] (setting [6]) were 9960 and 10100, respectively. For the same compound, the z-score in assay [2] (setting [7]) was -0.407 (inactive); in assay [2] (setting [8]), 0.387.

Turning to `CC1(C)C(O[C@H]2OC(C(=O)O)C(O)C(O)C2O[C@@H]2OC(C(=O)O)C(O)C(O)C2O)CC[C@@]2(C)[C@H]3C(=O)C=C4[C@@H]5C[C@@](C)(C(=O)O)CC[C@]5(C)CC[C@@]4(C)[C@]3(C)CC[C@@H]12` (stereo partly drawn), the fold change is 0.946 (inactive) in assay [1] (setting [3]) and 0.91 in assay [1] (setting [4]). The cell count is 7600 in assay [1] (setting [5]) and 8030 in assay [1] (setting [6]). In addition, the z-score in assay [2] (setting [7]) was -0.278 (inactive); in assay [2] (setting [8]), -0.114.

`COC(=O)CCSCc1ccc(-c2onc(C)c2NC(=O)OC(C)c2ccccc2Cl)cc1` (stereo not drawn): the fold change in assay [1] (setting [3]) is 0.847 (inactive); in assay [1] (setting [4]), 0.706. Further, the cell count in assay [1] (setting [5]) came out at 6550; in assay [1] (setting [6]), 7730. The z-score in assay [2] (setting [7]) was -0.226 (inactive); in assay [2] (setting [8]), -0.128.

For the compound `CCOC(=O)C(N)Cc1ccc(-c2cc(OC(c3ccc(Cl)cc3-n3ccc(C)n3)C(F)(F)F)nc(N)n2)cc1` (stereo not drawn), the fold change in assay [1] (setting [3]) is 0.982 (inactive); in assay [1] (setting [4]), 0.783. Moreover, the cell count in assay [1] (setting [5]) was 8120; in assay [1] (setting [6]) it was 8260. Moreover, the z-score in assay [2] (setting [7]) was 0.073 (inactive); in assay [2] (setting [8]), 0.184.

`CC1(C)S[C@@H]2C(NC(=O)Cc3ccccc3)C(=O)N2C1C(=O)O` (stereo partly drawn): the results for the fold change in assay [1] (setting [3]) and in assay [1] (setting [4]) were 0.875 (inactive) and 0.906, respectively. For the same compound, the values for the cell count in assay [1] (setting [5]) and in assay [1] (setting [6]) were 7910 and 9040, respectively. The figures for the z-score in assay [2] (setting [7]) and in assay [2] (setting [8]) were 0.0178 (inactive) and -0.226, respectively.

With `NC(=O)C(CCC(F)(F)F)N(Cc1ccc(-c2ncon2)cc1F)S(=O)(=O)c1ccc(Cl)cc1` (stereo not drawn), the results for the fold change in assay [1] (setting [3]) and in assay [1] (setting [4]) were 0.918 (inactive) and 0.873, respectively. Besides, the results for the cell count in assay [1] (setting [5]) and in assay [1] (setting [6]) were 6710 and 7310, respectively. In addition, the z-score in assay [2] (setting [7]) is -0.464 (inactive); in assay [2] (setting [8]), 0.74.

On to `COC(=O)C1=COC(OC2OC(CO)C(O)C(O)C2O)[C@H]2C(CO)=CC[C@H]12` (stereo partly drawn), for which the fold change was 0.942 (inactive) in assay [1] (setting [3]) and 0.842 in assay [1] (setting [4]). The cell count in assay [1] (setting [5]) came out at 7570; in assay [1] (setting [6]), 8040. Besides, the z-score is -0.247 (inactive) in assay [2] (setting [7]) and -0.0973 in assay [2] (setting [8]).

Take `O=C(NCCO)c1cccc(-c2cc(Nc3ccc(OC(F)(F)F)cc3)ncn2)c1`: the fold change in assay [1] (setting [3]) was 0.847 (inactive); in assay [1] (setting [4]), 0.626. Moreover, the cell count in assay [1] (setting [5]) amounted to 7400; in assay [1] (setting [6]) it was 8740. Further, the z-score in assay [2] (setting [7]) was -0.469 (inactive); in assay [2] (setting [8]) it was 0.943.

With `CCC(NC(=O)C(C)NC)C(=O)N1CC(O)CC1Cc1c(-c2[nH]c3cc(F)ccc3c2CC2CC(O)CN2C(=O)C(CC)NC(=O)C(C)NC)[nH]c2cc(F)ccc12` (stereo not drawn), the figures for the fold change in assay [1] (setting [3]) and in assay [1] (setting [4]) were 0.946 (inactive) and 0.86, respectively. Besides, the cell count in assay [1] (setting [5]) is 9020; in assay [1] (setting [6]), 9540. For the same compound, the z-score is -0.425 (inactive) in assay [2] (setting [7]) and -0.265 in assay [2] (setting [8]).

For the compound `CC(C)CC(CC(=O)NO)C(=O)NC(Cc1ccc2ccccc2c1)C(=O)NC(C)C(=O)NCCN` (stereo not drawn), the fold change is 0.928 (inactive) in assay [1] (setting [3]) and 0.561 in assay [1] (setting [4]). Moreover, the cell count in assay [1] (setting [5]) was 8260; in assay [1] (setting [6]) it was 8900. In addition, the z-score was -0.492 (inactive) in assay [2] (setting [7]) and -0.379 in assay [2] (setting [8]).

Consider `CCC(C)CC(C)CCCCCCCCC(=O)NC1CC(O)C(NCCN)NC(=O)[C@@H]2C(O)CCN2C(=O)[C@@H](C(O)CCN)NC(=O)[C@H](C(O)C(O)c2ccc(O)cc2)NC(=O)[C@@H]2CC(O)CN2C(=O)[C@H](C(C)O)NC1=O` (stereo partly drawn), for which the fold change in assay [1] (setting [3]) was 0.95 (inactive); in assay [1] (setting [4]), 0.316. In addition, the cell count in assay [1] (setting [5]) amounted to 7980; in assay [1] (setting [6]), 8400. In addition, the z-score in assay [2] (setting [7]) is -0.141 (inactive); in assay [2] (setting [8]) it was 0.0344.

In the case of `CC(C)(C)OC(=O)NC1CCCCCC=CC2C[C@@]2(C(=O)NS(=O)(=O)C2CC2)NC(=O)C2CC(OC(=O)N3Cc4cccc(F)c4C3)CN2C1=O` (stereo partly drawn), the values for the fold change in assay [1] (setting [3]) and in assay [1] (setting [4]) were 0.897 (inactive) and 1.55, respectively. Moreover, the figures for the cell count in assay [1] (setting [5]) and in assay [1] (setting [6]) were 6840 and 7630, respectively. For the same compound, the z-score in assay [2] (setting [7]) was -0.451 (inactive); in assay [2] (setting [8]) it was 0.469.

Consider `[K+]`, for which the fold change in assay [1] (setting [3]) was 0.939 (inactive); in assay [1] (setting [4]) it was 0.429. For the same compound, the cell count in assay [1] (setting [5]) stood at 7790; in assay [1] (setting [6]) it was 8290. For the same compound, the results for the z-score in assay [2] (setting [7]) and in assay [2] (setting [8]) were 0.0668 (inactive) and 0.0929, respectively.

Regarding `C[C@]12CC[C@H]3c4ccc(OC(=O)c5ccccc5)cc4CC[C@H]3[C@@H]1CCC2O` (stereo partly drawn), the fold change in assay [1] (setting [3]) is 0.921 (inactive); in assay [1] (setting [4]), 0.673. For the same compound, the cell count in assay [1] (setting [5]) came to 8340; in assay [1] (setting [6]) it was 9050. Besides, the figures for the z-score in assay [2] (setting [7]) and in assay [2] (setting [8]) were -0.15 (inactive) and -0.151, respectively.

On to `N#Cc1cc(CN2CCC(Nc3ncnc4sc(Cl)cc34)CC2)ccc1F`, for which the fold change is 0.932 (inactive) in assay [1] (setting [3]) and 0.447 in assay [1] (setting [4]). The cell count was found to be 6280 in assay [1] (setting [5]) and 6740 in assay [1] (setting [6]). For the same compound, the z-score is -0.501 (inactive) in assay [2] (setting [7]) and -0.555 in assay [2] (setting [8]).

`Cn1nccc1-c1cc(C(=O)NCc2ccc(S(C)(=O)=O)cn2)c(=O)n(-c2cccc(C(F)(F)F)c2)c1`: the fold change was 0.851 (inactive) in assay [1] (setting [3]) and 0.538 in assay [1] (setting [4]). Moreover, the values for the cell count in assay [1] (setting [5]) and in assay [1] (setting [6]) were 8120 and 9540, respectively. Also, the results for the z-score in assay [2] (setting [7]) and in assay [2] (setting [8]) were -0.549 (inactive) and 0.346, respectively.

With `C=C1C(CO)C(O)CC1n1cnc2c(=O)[nH]c(N)nc21` (stereo not drawn), the fold change in assay [1] (setting [3]) is 1.01 (inactive); in assay [1] (setting [4]) it was 0.924. Also, the figures for the cell count in assay [1] (setting [5]) and in assay [1] (setting [6]) were 7270 and 7170, respectively. Moreover, the z-score in assay [2] (setting [7]) was -0.366 (inactive); in assay [2] (setting [8]), -0.0519.

For `Cn1c(=O)cc(N2CCCC(N)C2)n(Cc2cc(F)ccc2C#N)c1=O` (stereo not drawn), the figures for the fold change in assay [1] (setting [3]) and in assay [1] (setting [4]) were 0.894 (inactive) and 0.61, respectively. The cell count in assay [1] (setting [5]) was 8440; in assay [1] (setting [6]) it was 9440. Besides, the z-score in assay [2] (setting [7]) was -0.335 (inactive); in assay [2] (setting [8]), 1.48.
